Among the data in PubChem BioAssay AID602290 (National Center for Advancing Translational Sciences (NCATS), 2012) are fold change values, retold here.

Molecules are shown by their SMILES. A number with no mark means an inactive call. Calls of active or inactive are those of the source.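 Rule for the calls: active = fold change shows a rise in VEGF expression relative to GAPDH, above the control level; inconclusive = expression about equal to the control; inactive = no rise in relative expression.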

This assay can be described thus: qHTS Assay for Agonists of the Relaxin Receptor RXFP1: VEGF expression. As to conditions: THP1 cells, VEGF mRNA qRT-PCR, 2 h; hits give high values. The source says: The relaxin hormone is involved in the variety of biological functions in normal tissues and diseases. The role of relaxin is well-established in female reproduction and parturition, mammary gland and endometrial development, maintenance of myometrial quiescence during pregnancy. Relaxin signaling through its G protein-coupled receptor (GPCR) RXFP1 results in ECM remodeling through regulation of collagen deposition, cell invasiveness, proliferation and overall tissue homeostasis. […] Recombinant human relaxin (rhRlx) is currently being tested in clinical trials as a protective agent in congestive heart failure, in treating severe preeclampsia, and as an anti-fibrotic agent in systemic sclerosis.
Upon relaxin binding RXFP1 activation leads to the activation of adenylate cyclase (AC) via Gs. cAMP will activate PKA, which phosphorylates many signaling proteins. Thus, detection of cAMP increase is an easy and reliable indication of relaxin receptor activation. To screen for agonists of the relaxin receptor, a HEK293T cell line stably transfected with RXFP1 was used. RXFP1 activation was assayed by changes in cAMP levels as detected with a time-resolved fluorescence energy transfer (TR-FRET) cAMP detection kit.
After the primary screen and SAR work, a probe and its analogs were tested in this selectivity assay. THP1 cells (human acute monocytic leukemia cell line) were used to analyze the stimulation of VEGF gene expression after treatment with relaxin or compounds. The VEGF stimulation in these cultured […] cells is a well-established property of relaxin.
NIH Chemical Genomics Center [NCGC]
NIH Molecular Libraries Probe Production Centers Network [MLPCN]
Assay Submitter (PI): Alexander Agoulnik
400,000 THP1 cells (0.4 mL at 1x10^6 cells/mL) in test media (RPMI-1640 without phenol red, 0.5% FBS, 1x Pen/Strep, 0.05 mM of 2-mercaptoethanol) were seeded in each well on a 24-well plate. After 24 hours incubation at 37 degrees C, 5% CO2, relaxin or compounds were added for 2 hours. The cells were harvested and RNA was extracted by the Trizol (Invitrogen, Carlsbad, CA) method according to manufacturers' instructions. cDNA was synthesized by using Verso cDNA kit (Thermo Scientific, Waltham, MA) according to manufacturer's protocol. Quantitative real time RT-PCR for VEGF and GAPDH gene expression was done using a Roche LightCycler 480 (Roche Diagnostics, Indianapolis, IN) with the appropriate set of primers and probes spanning different exons. The relative fold change in VEGF mRNA level was calculated by the comparative Ct (2- Ct) method using GAPDH expression for normalization of RNA.
For orientation: Quantitative high-throughput screening tests each substance at several concentrations.
As to `COc1ccccc1C(=O)Nc1ccccc1C(=O)Nc1cccc(SC(F)(F)F)c1`, the fold change is 1.15 (active).

As to `CCOc1ccccc1C(=O)Nc1ccccc1C(=O)Nc1cccc(C(F)(F)F)c1`, the fold change is 1.93 (active).

Consider `CCCCOc1ccccc1C(=O)Nc1ccccc1C(=O)Nc1cccc(S(=O)(=O)C(F)(F)F)c1`, for which the fold change is 1.57 (active).

Regarding `CCCOc1ccccc1C(=O)Nc1ccccc1C(=O)Nc1cccc(S(=O)(=O)C(F)(F)F)c1`, the fold change was 1.53 (active).

In the case of `O=C(Nc1cccc(S(=O)(=O)C(F)(F)F)c1)c1ccccc1NC(=O)c1ccccc1OCC(F)(F)F`, the fold change was 1.24 (active).

For `O=C(O)c1cc(-c2ccccc2)nn1CC1CC(c2cccnc2)=NO1` (centres undefined), the fold change was 1.01.

As to `CC(C)Oc1ccccc1C(=O)Nc1ccccc1C(=O)Nc1cccc(S(=O)(=O)C(F)(F)F)c1`, the fold change was 2.79 (active).

As to `COc1ccccc1C(=O)Nc1ccccc1C(=O)Nc1cccc(S(=O)(=O)C(F)(F)F)c1`, the fold change was 1.41 (active).

Consider `CCOc1ccccc1C(=O)Nc1ccccc1C(=O)Nc1cccc(S(=O)(=O)C(F)(F)F)c1`, for which the fold change is 2.33 (active).
